Consider six compounds from PubChem BioAssay.

Values joined by “and” are separate entries in the source; they are usually repeats but may differ in a detail not shown here. Equal entries are not always repeated. Active and inactive are the calls of the source. Unless noted, no rule for the calls is given here.

Experiment [1] is described as follows: compound effects on lung adenocarcinoma cell viability – A549, calcein-AM fluorescence, 48 h, basal, profiling panel (AID 1162). Also: test concentration not given here. The following applies: higher = more signal.
The nature of experiment [2]: compound effects on differentiated 3T3-L1 adipocyte viability – cell-based, 3T3-L1 adipocytes, calcein-AM fluorescence, 48 h, basal, profiling panel (AID 1163). Also: test concentration not given here. The following applies: 3T3-L1 adipocytes viability, higher = more signal.
The nature of experiment [3]: compound effects on hepatocellular carcinoma cell viability – HepG2, calcein-AM fluorescence, 48 h, basal, profiling panel (AID 1164). Also: test concentration not given here. The settings on record: higher = more signal.
Experiment [4] can be described thus: compound effects on multiple myeloma cell viability – MM1S, calcein-AM fluorescence, 48 h, basal, profiling panel (AID 1165).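 Also: viability of MM1S multiple myeloma cells under basal unstimulated conditions; test concentration not given here.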 The settings on record: higher = more signal.
The nature of experiment [5]: calcein-AM signal in unstimulated myeloma cells – cell-based, calcein-AM fluorescence, 48 h, PK04 Diversity Set, profiling panel (AID 1166).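 Also: cells grown under basal conditions without added stimulus; test concentration not given here.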 The following applies: RPMI8226 myeloma viability, higher = more signal.
The nature of experiment [6]: JC-1 mitochondrial signal, unstimulated HepG2 cells – cell-based, JC-1 fluorescence, 24 h, 100 nL compound, profiling panel (AID 1167). Also: test concentration not given here. The following applies: HepG2 mitochondrial potential, higher = more signal.
A short description of experiment [7]: JC-1 mitochondrial signal, unstimulated adipocytes – cell-based, JC-1 fluorescence, 3T3-L1 adipocytes, 24 h, 100 nL compound, profiling panel (AID 1168). Also: test concentration not given here. The following applies: JC-1 mitochondrial fluorescence, higher = more signal, called active from +8 up or from −8 down.
Experiment [8] in a line: JC-1 mitochondrial signal, unstimulated myeloma cells – cell-based, JC-1 fluorescence, RPMI8226, 24 h, 100 nL compound, profiling panel (AID 1169). Also: test concentration not given here. The following applies: JC-1 mitochondrial potential fluorescence, higher = more signal.
Experiment [9] can be described thus: JC-1 mitochondrial signal, unstimulated MM1S myeloma – cell-based, JC-1 fluorescence, 24 h, 100 nL compound, profiling panel (AID 1170). Also: test concentration not given here. The settings on record: MM1S mitochondrial potential, higher = more signal.
Experiment [10] can be described thus: resazurin metabolic signal in A549 cells – cell-based, resazurin fluorescence, 24 h, PK04 Diversity Set, profiling panel (AID 1171). Also: test concentration not given here. The settings on record: A549 viability, higher = more signal, called active from +8 up or from −8 down. On the technique in general: Resazurin is reduced to fluorescent resorufin, in cell work by metabolically active cells.
Experiment [11] is described as follows: resazurin metabolic signal in HepG2 cells – cell-based, resazurin fluorescence, 24 h, PK04 Diversity Set, profiling panel (AID 1172). Also: test concentration not given here. The following applies: HepG2 viability, higher = more signal.
Experiment [12] in a line: budding yeast growth changes without added modifier – OD600, strain BY4716, 24 h, basal condition, primary screen (AID 1173). The settings on record: S. cerevisiae BY4716 growth, OD600, 24 h; higher = more signal, called active from +8 up or from −8 down.
Experiment [13] in a line: viability profiling in MM1S myeloma cells – cell-based, resazurin fluorescence, basal, 24 h, PK04 Diversity Set, profiling panel (AID 1174). Also: test concentration not given here. The following applies: higher = more signal, called active from +8 up or from −8 down.
Experiment [14] concerns the target Dihydroorotate dehydrogenase (quinone), mitochondrial (Plasmodium falciparum (isolate 3D7)) (UniProt Q08210). Kind of experiment: inhibition of P. falciparum DHODH – biochemical, C-terminal His tag, absorbance 600 nm, primary screen (AID 1175).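 Also: recombinant parasite enzyme with a five histidine tag at its C terminus; test concentration not given here.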 The following applies: PfDHODH enzyme, DCIP absorbance 600 nm; higher = more signal, called active from +8 up or from −8 down.

Experiment [15] can be described thus: inhibition of PAO1 biofilm formation – strain PAO1, LB-PBS medium, absorbance 600 nm, primary screen (AID 1176). Also: test concentration not given here. The settings on record: P. aeruginosa PAO1 growth/biofilm, A600, 12 h; higher = more signal.
Experiment [16] in a line: growth modulation of vineyard yeast isolate – strain RM11-1a, OD600, basal, 24 h, primary screen (AID 1177).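 Also: cultures grown under basal conditions with no added stressor; test concentration not given here.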 The settings on record: S. cerevisiae RM11-1a growth, OD600, 24 h; higher = more signal, called active from +8 up or from −8 down.
Experiment [17] is described as follows: growth of efflux-deficient E. coli DRC39 – strain DRC39, OD650, 24 h, E. coli filamentation inducers, primary screen (AID 1178).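 Also: growth measured as culture turbidity by optical density at 650 nm; test concentration not given here.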 The settings on record: E. coli DRC39 acrAB, higher = more signal, called active from +8 up or from −8 down.
A short description of experiment [18]: growth of efflux-deficient E. coli DRC39 – strain DRC39, OD650, 48 h, E. coli filamentation inducers, primary screen (AID 1179).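 Also: screen aims at cell division blockers that make cells filament.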 The following applies: E. coli DRC39 delta-acrAB growth, higher = more signal, called active from +8 up or from −8 down.
The nature of experiment [19]: viability profiling in RPMI8226 myeloma cells – cell-based, resazurin fluorescence, basal, 24 h, PK04 Diversity Set, profiling panel (AID 1180).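 Also: RPMI8826 multiple myeloma cell line at 5000 cells per well; test concentration not given here.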 The following applies: higher = more signal.
Experiment [20] has as its target E3 ubiquitin-protein ligase XIAP (Homo sapiens) (UniProt P98170). In words: small molecules binding XIAP protein – biophysical, small-molecule microarray, fluorescence 635 nm, primary screen (AID 1181).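 Also: score merges 667 nm emission and signal to noise over triplicate slides.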 The following applies: higher = more signal.

Sequence of Dihydroorotate dehydrogenase (quinone), mitochondrial (Plasmodium falciparum (isolate 3D7)) (Q08210 whole entry, looked up): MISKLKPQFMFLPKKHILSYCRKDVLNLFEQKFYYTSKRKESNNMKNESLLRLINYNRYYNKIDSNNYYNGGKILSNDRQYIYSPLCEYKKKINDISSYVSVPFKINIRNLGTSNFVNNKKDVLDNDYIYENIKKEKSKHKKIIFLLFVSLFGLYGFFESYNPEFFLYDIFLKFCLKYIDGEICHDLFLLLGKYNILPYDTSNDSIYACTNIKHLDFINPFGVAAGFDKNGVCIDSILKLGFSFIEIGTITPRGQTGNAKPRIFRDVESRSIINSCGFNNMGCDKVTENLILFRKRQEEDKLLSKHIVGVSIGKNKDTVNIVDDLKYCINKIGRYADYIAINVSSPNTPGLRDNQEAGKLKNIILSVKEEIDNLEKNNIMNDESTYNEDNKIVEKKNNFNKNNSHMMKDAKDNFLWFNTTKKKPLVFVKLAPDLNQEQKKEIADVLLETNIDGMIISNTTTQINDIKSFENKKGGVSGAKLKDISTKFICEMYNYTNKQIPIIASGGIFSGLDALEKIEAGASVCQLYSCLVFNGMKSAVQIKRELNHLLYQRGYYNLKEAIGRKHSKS
Sequence of E3 ubiquitin-protein ligase XIAP (Homo sapiens) (P98170 whole entry, looked up): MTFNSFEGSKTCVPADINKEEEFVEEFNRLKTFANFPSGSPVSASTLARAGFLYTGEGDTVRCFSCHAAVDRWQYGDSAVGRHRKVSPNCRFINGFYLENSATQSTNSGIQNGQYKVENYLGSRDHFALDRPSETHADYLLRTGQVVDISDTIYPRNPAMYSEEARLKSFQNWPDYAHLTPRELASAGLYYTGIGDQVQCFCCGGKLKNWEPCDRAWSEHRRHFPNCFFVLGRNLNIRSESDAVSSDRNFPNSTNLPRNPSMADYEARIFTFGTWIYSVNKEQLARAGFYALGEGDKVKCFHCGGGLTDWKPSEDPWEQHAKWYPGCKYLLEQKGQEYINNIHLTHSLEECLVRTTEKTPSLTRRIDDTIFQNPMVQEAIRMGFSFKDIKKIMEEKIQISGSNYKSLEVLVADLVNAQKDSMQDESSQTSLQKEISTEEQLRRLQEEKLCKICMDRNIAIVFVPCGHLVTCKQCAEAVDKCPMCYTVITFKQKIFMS

Regarding `COC(=O)[C@@]1(Cc2ccc(OC)cc2)[C@H]2c3cc(C(=O)N(C)C)n(Cc4ccc(O)c(OC)c4)c3C[C@H]2CN1C(=O)c1ccccc1`, the z-score in [1] is -0.352 and 0.46; in experiment [2], 0.865 and 0.215; in experiment [3], -0.0117 and 0.763; in [4] it was 0.0138 and -1.26; in [5] it was -0.475 and -2.77; in experiment [6], 2.46 and 2.03. For the same compound, the z-score was -0.0971 (inactive) and 0.395 (inactive) in experiment [7]; 0.178 and -0.792 in [8]; -0.74 and -1.95 in experiment [9]; 1.06 (inactive) and -1.21 (inactive) in experiment [10]; 0.613 and -0.518 in experiment [11]; 1.5 (inactive) and 1.69 (inactive) in [12]. Further, the z-score in experiment [13] is -0.475 (inactive) and -1.77 (inactive); in experiment [15], -0.499 (inactive) and -0.347 (inactive); in experiment [16] it was 0.884 (inactive) and 1.29 (inactive); in [17] it was 0.247 (inactive) and 0.423 (inactive); in [18] it was -0.128 (inactive) and -0.102 (inactive); in [19], 0.381 and -2.92. In addition, the composite z-score in experiment [14] was 0.243 (inactive) and 0.355 (inactive); in experiment [20], -0.207 and 0.277.
On to `CO[C@@H]1COC(=O)CC=C[C@H](C)[C@@H](NS(=O)(=O)c2ccc(C)cc2)COC(=O)CC=C[C@@H]1C`, for which the z-score in experiment [1] was 0.725 and -1.15; in [2] it was -0.779 and -0.0305; in experiment [3], 0.515 and -1.42; in experiment [4], 0.317 and 0.286; in experiment [5] it was -0.0273 and 0.0878; in [6], 0.651 and -0.353. Besides, the z-score in [7] was -0.162 (inactive) and -1.02 (inactive); in [8] it was -0.235 and 0.237; in [9], 0.654 and -0.385; in experiment [10], -0.512 (inactive) and 1.4 (inactive); in [11], 0.157 and 1.73; in experiment [12], -0.627 (inactive) and -0.634 (inactive). The z-score is 0.445 (inactive) and 0.542 (inactive) in experiment [13]; -0.531 (inactive) and -0.479 (inactive) in experiment [15]; 0.344 (inactive) and 0.104 (inactive) in experiment [16]; 0.643 (inactive) and 0.426 (inactive) in [17]; 0.292 (inactive) and 0.187 (inactive) in [18]; -0.325 and 0.774 in experiment [19]. The composite z-score in experiment [14] is -0.198 (inactive) and -0.555 (inactive); in experiment [20], -0.209 and -0.304.
As for `C=C[C@@H](OC)[C@H](O)c1ccc(OCCO)cc1`, the z-score in experiment [1] is 0.143 and 0.72; in experiment [2], -0.434 and 0.971; in experiment [3], 0.124 and 0.628; in [4], 0.663 and 0.916; in experiment [5], -0.486 and 0.64; in experiment [6], -0.244 and 0.904. For the same compound, the z-score was 0.36 (inactive) and -1.97 (inactive) in experiment [7]; -0.982 and -0.69 in [8]; 0.88 and -1.28 in experiment [9]; -0.133 (inactive) and -0.135 (inactive) in experiment [10]; 0.242 and 0.884 in [11]; -5.46 (inactive) and -6.32 (inactive) in [12]. The z-score in [13] was -0.154 (inactive) and 0.883 (inactive); in experiment [15], 0.519 (inactive) and 1.64 (inactive); in [16], 0.526 (inactive) and -2.73 (inactive); in [17], 0.0235 (inactive) and 1.08 (inactive); in experiment [18], 0.121 (inactive) and 1.48 (inactive); in [19], -0.121 and 1.36. Moreover, the composite z-score was 0.358 (inactive) and -0.456 (inactive) in experiment [14]; -0.19 and -0.102 in experiment [20].
In the case of `C=CCN(Cc1ccccc1)C(=O)C1N(CCOCCO)C(=O)C2C(C(=O)O)C3C=CC21O3` (stereo not given), the z-score in experiment [1] was 0.457 and -0.65; in experiment [2], 1 and 0.0853; in experiment [3], -0.475 and -1.46; in experiment [4] it was 0.443 and 1.02; in experiment [5], 0.953 and -1.25; in [6], 0.341 and -0.0276. In addition, the z-score is 0.978 (inactive) and -0.925 (inactive) in experiment [7]; 0.747 and 0.0424 in [8]; 1.26 and -0.0145 in experiment [9]; -0.474 (inactive) and 0.0887 (inactive) in experiment [10]; 0.649 and -0.0686 in [11]; -1.56 (inactive) and 0.494 (inactive) in experiment [12]. In addition, the z-score in [13] was 1.22 (inactive) and -0.234 (inactive); in experiment [15], -0.18 (inactive); in experiment [16], -1.46 (inactive) and 0.356 (inactive); in experiment [17], 1.55 (inactive) and 0.0673 (inactive); in experiment [18], 1.05 (inactive) and -0.12 (inactive); in experiment [19], 0.795 and -0.418. The composite z-score was -3.5 (inactive) and -0.648 (inactive) in experiment [14]; -0.02 and -0.291 in experiment [20].
As for `CC(CO)N1C(=O)[C@@H]2C3C(=O)OCCC=C[C@H]3OC23C=CCN(c2ccc(Cl)cc2)C(=O)[C@@H]13` (stereo not given in full), the z-score was 0.112 and -0.123 in [1]; 0.194 and 0.458 in experiment [2]; 0.47 and 1.07 in experiment [3]; -0.725 and -0.182 in experiment [4]; 0.622 and -0.222 in experiment [5]; 0.242 and 0.0111 in [6]. Further, the z-score in experiment [7] was 0.518 (inactive) and -0.689 (inactive); in [8] it was 0.0601 and -0.811; in experiment [9], 0.936 and -0.274; in experiment [10] it was 0.189 (inactive) and 0.557 (inactive); in [11] it was -0.445 and 0.702; in [12] it was 0.604 (inactive) and -0.219 (inactive). Also, the z-score was -0.0472 (inactive) and -0.544 (inactive) in experiment [13]; -0.497 (inactive) and -0.167 (inactive) in experiment [15]; 1.43 (inactive) and -0.727 (inactive) in [16]; 0.519 (inactive) and -0.342 (inactive) in experiment [17]; 0.399 (inactive) and -0.538 (inactive) in [18]; 0.23 and -0.131 in [19]. Further, the composite z-score was -1.16 (inactive) and -1.13 (inactive) in experiment [14]; 0.269 and -0.0172 in experiment [20].
In the case of `O=C1NC(=O)C2C1C=CC(C(O)c1ccc([N+](=O)[O-])cc1)N2Nc1ccc(Cl)cc1Cl` (stereo not given), the z-score in experiment [1] was 0.953 and 1.59; in [2], 0.0938 and 0.263; in experiment [3], 0.949 and 1.79; in experiment [4], -0.251 and 0.596; in experiment [5], -0.194 and 0.932; in [6], -0.115 and -0.654. In addition, the z-score in [7] is -0.833 (inactive) and -0.57 (inactive); in experiment [8], -0.314 and -0.905; in [9], 0.319 and 2.28; in experiment [10], 0.303 (inactive) and 0.766 (inactive); in experiment [11], -1.01 and 0.266; in experiment [12], -8.52 (active) and -8.8 (active). For the same compound, the z-score was 0.52 (inactive) and -0.103 (inactive) in experiment [13]; 2.4 (inactive) and 2.49 (inactive) in experiment [15]; -0.728 (inactive) and -1.12 (inactive) in experiment [16]; -0.0259 (inactive) and 0.6 (inactive) in [17]; -0.568 (inactive) and 0.615 (inactive) in [18]; 0.425 and 0.122 in experiment [19]. The composite z-score is -0.87 (inactive) and -1.11 (inactive) in experiment [14]; -0.0102 and 0.0975 in experiment [20].
